Laboratory results taken from PubChem BioAssay (NCI).
This is part of a sample that, as a whole, favours compounds with a hit. Of some 79,000 tested, about 15% had one in any assay. Unmarked numbers belong to inactive results. The source made the active and inactive calls. Cut-off read from the data, not from the text of the source: active = growth inhibition above about 70%; inactive = the rest.

Assays:
[1] = NCI Yeast Anticancer Drug Screen. Data for the mec2-1 strain (AID 157); settings: S. cerevisiae mec2-1 strain, at 50.0 µM, active compounds read high
How it was run: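 Readout is yeast growth inhibition, normalised to vehicle-treated controls, in the mec2-1 strain exposed to compound.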

[2] = NCI Yeast Anticancer Drug Screen. Data for the sgs1 mgt1 strain (AID 161);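 note: 0% = growth of cultures given vehicle only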; settings: S. cerevisiae sgs1 mgt1 strain, at 50.0 µM, active compounds read high
How it was run: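 This yeast growth screen uses a strain with defined DNA-repair lesions; compound-treated growth is compared with vehicle-treated growth.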

[3] = NCI Yeast Anticancer Drug Screen. Data for the cln2 rad14 strain (AID 165);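 note: 0% = growth equal to vehicle treated cultures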; settings: S. cerevisiae cln2 rad14 strain, at 50.0 µM, active compounds read high
How it was run: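 Relative to vehicle controls, growth inhibition of compound-treated cln2 rad14 yeast was recorded.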

[4] = NCI Yeast Anticancer Drug Screen. Data for the bub3 strain (AID 167); settings: S. cerevisiae bub3 mutant strain, at 50.0 µM, active compounds read high
How it was run: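 In this screen, a yeast mutant lacking normal mitotic checkpoint function is challenged with compound. Relative growth versus vehicle gives the inhibition value.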

[5] = NCI Yeast Anticancer Drug Screen. Data for the mlh1 rad18 strain (AID 175); settings: S. cerevisiae mlh1 rad18 strain growth inhibition; at 50.0 µM; active compounds read high
How it was run: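 Test agents were incubated with a yeast strain of defined genotype (DNA damage repair defect). Inhibition of growth was derived by comparison with vehicle-exposed cultures.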

| Compound | growth inhibition [1] [%] | growth inhibition [2] | growth inhibition [3] [%] | growth inhibition [4] [%] | growth inhibition [5] [%] |
| --- | --- | --- | --- | --- | --- |
| COc1ccc(N=C2SC(=N/N=c3\sc4ccccc4n3C)SC2=Nc2ccc(OC)cc2)cc1 | -32.9 | -2.9% | -41.1 | 28.9 | -12.7 |
| COc1ccc(/C(Cl)=C(\CN(C)C)c2ccc(OC)c(OC)c2)cc1OC | 18.6 | 10.3% | 27.9 | -5.85 | 24.1 |
| Oc1ccc2ccccc2c1C(c1ccccc1)N1CCOCC1 (centres undefined) | -11 | -5.9% | – | -12.4 | -15.2 |
| c1ccc(N2CCN(C(c3cccs3)N3CCN(c4ccccc4)CC3)CC2)cc1 | 8.9 | 0.8% | -4.15 | -5.5 | 19.1 |
| Clc1cc(Br)c2c(Cl)ccnc2c1Br | -1.3 | 7.5% | -8.65 | 0.85 | 20 |
| Cc1ccc(Cl)cc1NC(=O)C(Br)C(Br)c1ccccc1 (centres undefined) | -7.7 | 11.9% | 0.85 | -0.1 | 6.2 |
| N#C/C(=C/c1cccnc1)C(=O)c1ccccc1 | -18.9 | 1.3% | 12.6 | -22.6 | 7.15 |
| O=C(Nc1ccc(Cl)c([N+](=O)[O-])c1)Oc1ccc2ccccc2c1 | 3 | 8.15% | 11.9 | 23.4 | 10.7 |
| CSC(=NC(=O)c1c(Cl)cccc1Cl)SC | 14.2 | 40.2% | 11.3 | 42.4 | 31.9 |
| CCN(CC)CCOC(=O)Cc1ccc2c(=O)cc(-c3ccc(C)cc3)oc2c1 | -18.4 | -13.6% | 0.75 | -1.55 | -54.5 |
| CCCCC(=O)N/N=C/c1c[nH]c2ccc(Br)cc12 | 6.05 | -9.1% | 0.85 | 12.9 | 0.05 |
| CC1[C@@H]2CC=C3[C@H]4CCC5Cc6nc7c(nc6C[C@@]5(C)C4CC(=O)[C@]32CO[C@]12OC(C)(C)CC2O)CC1CC[C@@H]2C3=C[C@H]4O[C@@]5(O[C@@](C)(CO)C[C@@H]5O)C(C)[C@@]4(O)[C@]3(C)[C@@H](O)CC2[C@]1(C)C7 (some centres undefined) | 40.9 | 90.7% (active) | 57.2 | 47 | 40.1 |
| NCC1CCCCO1 (centres undefined) | 5.1 | 14.2% | -4.1 | -16.7 | -4.65 |
| COC(=O)c1ccccc1Cl | 4 | 9.05% | -14.3 | 6.65 | 26.1 |
| N=c1c2c(ncn1N)CCN(Cc1ccccc1)C2 | 7.35 | -11.4% | -71.8 | -6 | -32.8 |
| CC(=O)c1cc2ccccc2o1 | 1.4 | -4% | 0.05 | -6.7 | 4.6 |
| CC(=O)c1cc(CC2Cc3cc4c(cc3C2=O)CCC4)cc2c1CCC2 (centres undefined) | -36.1 | -14.2% | 9 | -6.45 | -4.85 |
| CC(C)(C)c1cc(CN2CCOCC2)cc(C(C)(C)C)c1O | 5 | 0.7% | 0.15 | -3.15 | 14.3 |
| COC1(OC)CC2C(=O)N(Cc3ccccc3)C1C(S(=O)(=O)c1ccccc1)C2S(=O)(=O)c1ccccc1 (centres undefined) | 29.5 | 45.5% | -31.7 | 50.2 | 64.8 |
